Measurements as given in PMC7862700, “An all-to-all approach to the identification of sequence-specific readers for epigenetic DNA modifications on cytosine”.

What follows are sequences tested against T1, EHF (Homo sapiens, UniProt Q9NZC4 1-300) (assay: DAPPL (digital affinity profiling via proximity ligation, sequencing); 10 mM Tris-HCl pH 7.5, 50 mM NaCl, 1 mM DTT, 4% glycerol, room temperature, 30 min; GST-TFs on glutathione beads, 16-mer random dsDNA library, 0.1% formaldehyde crosslink after washing; high values mean tight binding). Conditions: protein: recombinant; tags: N-terminal GST; dsDNA, one strand shown.
T1 sequence: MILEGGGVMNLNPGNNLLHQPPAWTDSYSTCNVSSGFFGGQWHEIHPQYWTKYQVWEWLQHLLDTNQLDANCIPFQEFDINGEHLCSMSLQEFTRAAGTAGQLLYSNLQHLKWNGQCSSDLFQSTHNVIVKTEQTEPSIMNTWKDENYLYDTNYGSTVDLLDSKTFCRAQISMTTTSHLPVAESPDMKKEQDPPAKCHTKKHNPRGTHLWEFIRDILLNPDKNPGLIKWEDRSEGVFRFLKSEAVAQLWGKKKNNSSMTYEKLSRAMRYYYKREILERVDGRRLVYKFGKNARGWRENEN
Summary of the method: (§1)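 After expression in yeast as GST fusions, human transcription factors were bound to glutathione beads, DNA-barcoded and mixed with a tag-only sample. The pools were incubated with 200 nmole of a 16-mer random double-stranded DNA library in Tris/NaCl/DTT/glycerol buffer (30 min, room temperature), washed and crosslinked with 0.1% formaldehyde. Proximity ligation with BsaI/T4 ligase ran for 1 h at 37 °C, before PCR amplification and sequencing on an Illumina NextSeq500. Binding signal is a hexamer's read frequency for a factor divided by its frequency for the tag-only sample.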
With CCTCAC the binding signal was 1.28 fold enrichment (6-mer frequency, TF over GST control). CGTCAC was tested, and the binding signal was 1.2 fold enrichment (6-mer frequency, TF over GST control). With CATGCT the binding signal was 1.24 fold enrichment (6-mer frequency, TF over GST control). In the case of CTTACT, the binding signal is reported as 1.34 fold enrichment (6-mer frequency, TF over GST control). For CGGCAT, the binding signal was 1.09 fold enrichment (6-mer frequency, TF over GST control). In the case of TGCATT, the binding signal is reported as 1.3 fold enrichment (6-mer frequency, TF over GST control). In the case of TCGCAA, the binding signal is reported as 1.18 fold enrichment (6-mer frequency, TF over GST control). In the case of TCGTAC, the binding signal is reported as 1.14 fold enrichment (6-mer frequency, TF over GST control). In the case of TTTACG, the binding signal is reported as 1.3 fold enrichment (6-mer frequency, TF over GST control). In the case of GAAGCA, the binding signal is reported as 1.26 fold enrichment (6-mer frequency, TF over GST control). In the case of TTTCAA, the binding signal is reported as 1.3 fold enrichment (6-mer frequency, TF over GST control). In the case of ACCCGC, the binding signal is reported as 1.2 fold enrichment (6-mer frequency, TF over GST control). For GGAACT, the binding signal was 1.8 fold enrichment (6-mer frequency, TF over GST control). In the case of AGGAAG, the binding signal is reported as 1.57 fold enrichment (6-mer frequency, TF over GST control). With TTATTC the binding signal was 1.29 fold enrichment (6-mer frequency, TF over GST control). With AACCAC the binding signal was 1.16 fold enrichment (6-mer frequency, TF over GST control). For CTAAAC, the binding signal was 1.18 fold enrichment (6-mer frequency, TF over GST control). For GTTCAC, the binding signal was 1.13 fold enrichment (6-mer frequency, TF over GST control). For GATGCC, the binding signal was 1.41 fold enrichment (6-mer frequency, TF over GST control). With CACACG the binding signal was 1.12 fold enrichment (6-mer frequency, TF over GST control). In the case of CCTCAT, the binding signal is reported as 1.39 fold enrichment (6-mer frequency, TF over GST control). For TTTGGT, the binding signal was 1.36 fold enrichment (6-mer frequency, TF over GST control). ACCCCG was tested, and the binding signal was 1.27 fold enrichment (6-mer frequency, TF over GST control). TTTGGC was tested, and the binding signal was 1.2 fold enrichment (6-mer frequency, TF over GST control). In the case of CGTATG, the binding signal is reported as 1.1 fold enrichment (6-mer frequency, TF over GST control). With AACAAG the binding signal was 1.17 fold enrichment (6-mer frequency, TF over GST control). ACACCT was tested, and the binding signal was 1.13 fold enrichment (6-mer frequency, TF over GST control). With CGTACC the binding signal was 1.15 fold enrichment (6-mer frequency, TF over GST control). With CCATCT the binding signal was 1.33 fold enrichment (6-mer frequency, TF over GST control). For GACCTC, the binding signal was 1.31 fold enrichment (6-mer frequency, TF over GST control). For CCATAC, the binding signal was 1.19 fold enrichment (6-mer frequency, TF over GST control). With CCTCAA the binding signal was 1.39 fold enrichment (6-mer frequency, TF over GST control). TGATCC was tested, and the binding signal was 1.2 fold enrichment (6-mer frequency, TF over GST control). With AAAGAT the binding signal was 1.18 fold enrichment (6-mer frequency, TF over GST control). With GCCAAT the binding signal was 1.03 fold enrichment (6-mer frequency, TF over GST control). CGTCTT was tested, and the binding signal was 1.41 fold enrichment (6-mer frequency, TF over GST control). CGCTAC was tested, and the binding signal was 1.13 fold enrichment (6-mer frequency, TF over GST control). For CAGGAT, the binding signal was 1.19 fold enrichment (6-mer frequency, TF over GST control). ATTGCC was tested, and the binding signal was 1.24 fold enrichment (6-mer frequency, TF over GST control). In the case of GGCTAG, the binding signal is reported as 1.05 fold enrichment (6-mer frequency, TF over GST control).

Each sequence was assayed against SPI1 (Homo sapiens, UniProt P17947 1-270) in the same assay as above. Conditions: protein: recombinant; tags: N-terminal GST; dsDNA, one strand shown.
Summary of the method: as §1
CCTCAC was tested, and the binding signal was 1.28 fold enrichment (6-mer frequency, TF over GST control). With CGTCAC the binding signal was 1.28 fold enrichment (6-mer frequency, TF over GST control). With CATGCT the binding signal was 1.11 fold enrichment (6-mer frequency, TF over GST control). In the case of CTTACT, the binding signal is reported as 1.3 fold enrichment (6-mer frequency, TF over GST control). For CGGCAT, the binding signal was 1.13 fold enrichment (6-mer frequency, TF over GST control). For TGCATT, the binding signal was 1.31 fold enrichment (6-mer frequency, TF over GST control). For TCGCAA, the binding signal was 1.03 fold enrichment (6-mer frequency, TF over GST control). With TCGTAC the binding signal was 1.06 fold enrichment (6-mer frequency, TF over GST control). In the case of TTTACG, the binding signal is reported as 1.33 fold enrichment (6-mer frequency, TF over GST control). In the case of GAAGCA, the binding signal is reported as 1.28 fold enrichment (6-mer frequency, TF over GST control). TTTCAA was tested, and the binding signal was 1.32 fold enrichment (6-mer frequency, TF over GST control). In the case of ACCCGC, the binding signal is reported as 1.32 fold enrichment (6-mer frequency, TF over GST control). With GGAACT the binding signal was 2.42 fold enrichment (6-mer frequency, TF over GST control). In the case of AGGAAG, the binding signal is reported as 2.12 fold enrichment (6-mer frequency, TF over GST control). In the case of TTATTC, the binding signal is reported as 1.33 fold enrichment (6-mer frequency, TF over GST control). For AACCAC, the binding signal was 1.12 fold enrichment (6-mer frequency, TF over GST control). For CTAAAC, the binding signal was 1.17 fold enrichment (6-mer frequency, TF over GST control). In the case of GTTCAC, the binding signal is reported as 1.18 fold enrichment (6-mer frequency, TF over GST control). In the case of GATGCC, the binding signal is reported as 1.35 fold enrichment (6-mer frequency, TF over GST control). CACACG was tested, and the binding signal was 1.08 fold enrichment (6-mer frequency, TF over GST control). With CCTCAT the binding signal was 1.67 fold enrichment (6-mer frequency, TF over GST control). For TTTGGT, the binding signal was 1.27 fold enrichment (6-mer frequency, TF over GST control). With ACCCCG the binding signal was 1.14 fold enrichment (6-mer frequency, TF over GST control). With TTTGGC the binding signal was 1.22 fold enrichment (6-mer frequency, TF over GST control). For CGTATG, the binding signal was 1.07 fold enrichment (6-mer frequency, TF over GST control). With AACAAG the binding signal was 1.04 fold enrichment (6-mer frequency, TF over GST control). For ACACCT, the binding signal was 1.09 fold enrichment (6-mer frequency, TF over GST control). For CGTACC, the binding signal was 1.14 fold enrichment (6-mer frequency, TF over GST control). With CCATCT the binding signal was 1.21 fold enrichment (6-mer frequency, TF over GST control). In the case of GACCTC, the binding signal is reported as 1.36 fold enrichment (6-mer frequency, TF over GST control). For CCATAC, the binding signal was 1.18 fold enrichment (6-mer frequency, TF over GST control). With CCTCAA the binding signal was 1.55 fold enrichment (6-mer frequency, TF over GST control). With TGATCC the binding signal was 1.21 fold enrichment (6-mer frequency, TF over GST control). AAAGAT was tested, and the binding signal was 1.23 fold enrichment (6-mer frequency, TF over GST control). For GCCAAT, the binding signal was 1.01 fold enrichment (6-mer frequency, TF over GST control). For CGTCTT, the binding signal was 1.45 fold enrichment (6-mer frequency, TF over GST control). For CGCTAC, the binding signal was 1.16 fold enrichment (6-mer frequency, TF over GST control). With CAGGAT the binding signal was 1.1 fold enrichment (6-mer frequency, TF over GST control). For ATTGCC, the binding signal was 1.15 fold enrichment (6-mer frequency, TF over GST control). In the case of GGCTAG, the binding signal is reported as 1.08 fold enrichment (6-mer frequency, TF over GST control).
